According to PubChem BioAssay (NCATS):
Inconclusive results are not listed. Unmarked numbers belong to inactive results. Activity calls are given as the source filed them. The call rests on the fitted dose curve; in most records, active means well fitted curve in the direction sought with a large enough effect; inconclusive means small, poorly fitted or top-dose-only effect, or another doubt; inactive means no such curve, though single readings can be large; an effect the other way counts as inactive or inconclusive.

Assay: Quantitative High-Throughput drug screen in 47 multiple myeloma cell lines against the NCATS MIPE library collection: NCIH929_DSMZ cell viability assay (AID 1918978)
Settings: NCI-H929 myeloma viability, CellTiter-Glo ATP, 48 h; series mostly up to 45.8 µM; viability, % of control: at the top concentration
Summary of the method: (§1)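 500 cells/well; MIPE 4.0 drugs pin-transferred; 48 h, 37C, 5% CO2. CellTiter-Glo, 5 min RT, luminescence. Controls: DMSO 100%, media 0%.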
Further: nearly all actives have a fitted effect of over 35% in size.
Potency means the concentration at half of the fitted maximal effect.

Compound	Potency	viability, % of control [%]
COc1ccc2c(c1)CN(C)CC2c1ccc(Cl)c(Cl)c1 (stereo not given)	16.6 µM (active)	
Cc1nc(-c2ccc(-c3ccc(C(=O)N4CCc5cc6c(cc54)C4(CCN(C)CC4)CO6)cc3)c(C)c2)no1		113
CC(C)N[C@@H]1CCn2c(=O)[nH]c3cccc(c32)[C@@H]1O	9.35 µM (active)	
N=c1c2c(-c3ccccc3)c(-c3ccccc3)n(Cc3ccccc3)c2ncn1C1CCC(O)CC1 (stereo not given)	1.32 µM (active)	
CSCC[C@@H](NC(=O)[C@@H](Cc1ccccc1)NC(=O)CNC(=O)CNC(=O)[C@@H](N)Cc1ccc(O)cc1)C(=O)O		116
Cc1ccccc1-n1c(Cn2ncc3c(N)ncnc32)nc2cccc(C)c2c1=O	0.332 µM (active)	
CCOC(=O)c1cncn1[C@H](C)c1ccccc1		93.1
CC[C@H]1C=CC=CC[C@@H](C)[C@H](O)[C@@](C)(O)C(=O)[C@@H](C)[C@H](O)[C@@H](C)C(=O)[C@@H](C)[C@H](O)[C@@H](C)C=CC(=O)O[C@@H]2[C@@H](C)[C@H](CC1)O[C@]1(CC[C@H](C)[C@H](C[C@@H](C)O)O1)[C@H]2C	0.0296 µM (active)	
CCNC(=O)CC1N=C(c2ccc(Cl)cc2)c2cc(OC)ccc2-n2c(C)nnc21 (stereo not given)	10.5 µM (active)	
N#C[C@H](O[C@@H]1O[C@H](CO[C@@H]2O[C@H](CO)[C@H](O)[C@H](O)[C@H]2O)[C@H](O)[C@H](O)[C@H]1O)c1ccccc1	23.5 µM (active)	
CC1=NN=C(c2ccc(N)cc2)c2cc3c(cc2C1)OCO3		134
Cc1c(C(=O)c2cccc3ccccc23)c2cccc3c2n1[C@H](CN1CCOCC1)CO3	23.5 µM (active)	
CCN1C[C@]2(OC(=O)c3ccccc3NC(C)=O)CC[C@H](OC)[C@@]34[C@H]5CC6[C@@H](OC)C[C@](O)(C(C[C@@H]23)[C@@H]14)[C@@]5(O)[C@@H]6OC		123
CC1(N2CCC(n3c([C@@H]4CCCNC4)nc4ccccc43)CC2)CCCCCCC1	11.8 µM (active)	
O=C1CCC[C@@H]2[C@H]3CCCN4CCC[C@@H](CN12)[C@@H]34		95.3
O=[N+]([O-])c1ncc[nH]1		91.4
CN[C@@H]1Cc2cccc3[nH]c(=O)n(c23)C1		114
CC(C)(C)c1cc(C=C(C#N)C#N)cc(Br)c1O	16.6 µM (active)	
CCCN1CCO[C@@H]2c3cc(O)ccc3OC[C@@H]21		115
CCOP(=O)(OCC)C(C)NC(=O)N(CCCl)N=O (stereo not given)		116
CC(O)=C(C#N)C(=O)Nc1cc(Br)ccc1Br		104
C[C@]12Cc3cn[nH]c3C[C@@H]1CC[C@@H]1[C@H]2CC[C@@]2(C)[C@H]1CC[C@]2(C)O		112
CC(N[C@H]1C[C@H]1c1ccccc1)c1ccc2c(c1)OCCO2 (stereo not given in full)		110
COC[C@H]1OC(=O)c2coc3c2[C@@]1(C)C1=C(C3=O)[C@@H]2CC[C@H](O)[C@@]2(C)C[C@@H]1OC(C)=O	0.209 µM (active)	
CN(C)NC(=O)CCC(=O)O		97.4
O=C(NCC1CCOCC1)c1cnc(Nc2ccc(Cl)cc2Cl)nc1C(F)(F)F	4.69 µM (active)	
C[C@]12CCC(=O)C(O)=C1CC[C@@H]1[C@H]3CCC(=O)[C@@]3(C)CC[C@@H]12		87.3
O=C(Nc1ccncc1)C(=O)c1cn(Cc2ccc(Cl)cc2)c2ccccc12	1.32 µM (active)	
CC(=O)Nc1ccc(OC[C@](C)(O)C(=O)Nc2ccc([N+](=O)[O-])c(C(F)(F)F)c2)cc1		83.1

Assay: Quantitative High-Throughput drug screen in 47 multiple myeloma cell lines against the NCATS MIPE library collection: OCIMY1_PLB cell viability assay (AID 1918979);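 on viability: 100% = DMSO-only wells and 0% = cell-free media-only wells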
Settings: OCI-MY1 myeloma viability, CellTiter-Glo ATP, 48 h; series mostly up to 45.8 µM; viability: at the top concentration
Summary of the method: as §1

Compound	viability [%]	Potency
O=C1C=CC[C@@H]2[C@H]3CCCN4CCC[C@@H](CN12)[C@@H]34	97.7	
COc1ccc2c(c1)CN(C)CC2c1ccc(Cl)c(Cl)c1 (stereo not given)	84.8	
C[C@]12CC[C@@H]3[C@@H](CCC4=CC(=O)CC[C@@H]43)[C@@H]1CC[C@@H]2OC(=O)CCc1ccccc1	97.2	
CCOC(=O)c1c(C(C#N)=CN)c2ccc(Cl)c(Cl)c2n1C	112	
CSCC[C@@H](NC(=O)[C@@H](Cc1ccccc1)NC(=O)CNC(=O)CNC(=O)[C@@H](N)Cc1ccc(O)cc1)C(=O)O	111	
Cc1c(N)nc([C@H](CC(N)=O)NC[C@@H](N)C(N)=O)nc1C(=O)N[C@H](C(=O)N[C@@H](C)[C@H](O)[C@@H](C)C(=O)N[C@@H](C(=O)NCCc1nc(-c2nc(C(=O)NCCC[S+](C)C)cs2)cs1)[C@@H](C)O)C(O[C@H]1O[C@H](CO)[C@H](O)[C@@H](O)[C@@H]1O[C@H]1O[C@H](CO)[C@@H](O)[C@H](OC(N)=O)[C@H]1O)c1cnc[nH]1 (stereo not given in full)		13.2 µM (active)
C[C@]12CC[C@H]3[C@@H](CCC4=CC(=O)CC[C@@]43C)[C@H]1CC[C@H]2OC(=O)CCC1CCCC1	83.4	
CCOC(=O)c1cncn1[C@H](C)c1ccccc1	105	
CCNC(=O)CC1N=C(c2ccc(Cl)cc2)c2cc(OC)ccc2-n2c(C)nnc21 (stereo not given)		18.7 µM (active)
N#C[C@H](O[C@@H]1O[C@H](CO[C@@H]2O[C@H](CO)[C@H](O)[C@H](O)[C@H]2O)[C@H](O)[C@H](O)[C@H]1O)c1ccccc1		20.9 µM (active)
CC1(N2CCC(n3c([C@@H]4CCCNC4)nc4ccccc43)CC2)CCCCCCC1		20.9 µM (active)
CN[C@@H]1Cc2cccc3[nH]c(=O)n(c23)C1	98.5	
CCCN1CCO[C@@H]2c3cc(O)ccc3OC[C@@H]21	105	
CCOP(=O)(OCC)C(C)NC(=O)N(CCCl)N=O (stereo not given)	116	
CC(O)=C(C#N)C(=O)Nc1cc(Br)ccc1Br	100	
C[C@]12Cc3cn[nH]c3C[C@@H]1CC[C@@H]1[C@H]2CC[C@@]2(C)[C@H]1CC[C@]2(C)O	98.2	
CC(N[C@H]1C[C@H]1c1ccccc1)c1ccc2c(c1)OCCO2 (stereo not given in full)	99.7	
CN(C)NC(=O)CCC(=O)O	137	
C[C@](O)(COc1ccc(C#N)cc1)C(=O)Nc1ccc(C#N)c(C(F)(F)F)c1	104	
C[C@]12CCC(=O)C(O)=C1CC[C@@H]1[C@H]3CCC(=O)[C@@]3(C)CC[C@@H]12	104	
O=C(Nc1ccncc1)C(=O)c1cn(Cc2ccc(Cl)cc2)c2ccccc12		0.118 µM (active)
